Results with a measured potency or affinity are listed apart. Results filed as inconclusive are left out. Activity calls are given as the source filed them.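 The calls were made as follows: active = in every test run, a fitted half-maximal concentration for signal decrease at or below twice the highest tested concentration; inconclusive = runs disagree, flat 30 to 70% decrease, or poor fit; inactive = the rest.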
Test: activation of miR-122 Renilla sensor silencing – cell-based, Huh7 psiCHECK-miR122, Renilla luciferase, cherry-picked, dose response (AID 651956);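 also: Renilla luciferase from a miR-122 sensor reporter so lower signal means miR-122 activation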
Details: Huh7 psiCHECK-miR122 Renilla luciferase reporter, 48 h; series mostly up to 35 µM

Structure (SMILES) | outcome
CCCCC(=O)NC(c1ccccc1OC)c1ccc2cccnc2c1O (centres undefined) | inactive
C[C@@H]1CN([C@@H](C)CO)C(=O)c2cccc(NC(=O)c3ccc(-c4nccs4)cc3)c2O[C@H]1CN(C)Cc1ccc2c(c1)OCO2 | inactive
COc1ccc(OC)c(Nc2cc(C)nc3ccc(C)cc23)c1 | inactive
O=C(NC[C@@H]1[C@H](c2ccccc2)[C@@H](CO)N1Cc1cccnc1)c1ccccn1 | inactive
CN1C(=O)c2cc(NC(=O)Nc3ccccc3F)ccc2OC[C@@H]2O[C@@H](CC(=O)NCc3ccc(-c4ccccc4)cc3)CC[C@@H]21 | inactive
CCOC(=O)C1CCN(C(c2cccnc2)c2c(NC(=O)c3ccco3)sc(C)c2C)CC1 (centres undefined) | inactive
COc1cc(N)c(Cl)cc1NC(=O)c1ccccc1 | inactive
Cc1ccccc1NC(=O)Nc1ccc2c(c1)C(=O)N(C)[C@H]1CC[C@@H](CC(=O)O)O[C@H]1CO2 | inactive
CCN(CC)CCNc1nc(-c2ccccc2)nnc1C(F)(F)F | inactive
COc1ccc(-c2ccc(C#N)c(OC(=O)c3c(Cl)cccc3Cl)n2)cc1 | inactive
Cc1ccc(Nc2c(-c3ccccn3)nc3cc(C)ccn23)cc1 | inactive
CCNC(=O)C[C@@H]1CC[C@H]2[C@@H](COc3ccc(NC(=O)Nc4ccc(F)cc4)cc3C(=O)N2C)O1 | inactive
CCNC(=O)C[C@H]1CC[C@@H]2[C@@H](COc3ccc(NC(=O)c4cccc(C(F)(F)F)c4)cc3C(=O)N2C)O1 | inactive
COc1cccc(CNC(=O)C[C@@H]2CC[C@@H]3[C@@H](COc4ccc(NC(C)=O)cc4C(=O)N3C)O2)c1 | inactive
CC(C)C(=O)Nc1ccc2c(c1)C(=O)N(C)[C@H]1CC[C@H](CC(=O)Nc3cccc(F)c3)O[C@@H]1CO2 | inactive
COc1ccc(CNCCC(c2ccc(OC)cc2)c2ccccc2OC)cc1 (centres undefined) | inactive
CN1C(=O)c2cc(NC(=O)c3ccccc3F)ccc2OC[C@H]2O[C@H](CC(=O)NCc3ccc4c(c3)OCO4)CC[C@@H]21 | inactive
CN1C(=O)c2cc(NC(=O)Cc3ccccc3)ccc2OC[C@H]2O[C@@H](CC(=O)NC3CCC3)CC[C@@H]21 | inactive
CCCNC(=O)C[C@@H]1CC[C@H]2[C@H](COc3ccc(NC(=O)c4ccc(C(F)(F)F)cc4)cc3C(=O)N2C)O1 | inactive
COc1cccc(OCc2cc(/C=N/Nc3ccc(C(=O)O)cc3)ccc2OC)c1 | inactive

Structure (SMILES) | outcome
CNC(=O)C[C@@H]1CC[C@H]2[C@@H](COc3ccc(NC(=O)NC(C)C)cc3C(=O)N2C)O1 | inactive
CC(C)C(=O)Nc1ccc2c(c1)C(=O)N(C)[C@@H]1CC[C@H](CC(=O)NCC3CC3)O[C@H]1CO2 | inactive
CNC(=O)C[C@H]1CC[C@H]2[C@H](COc3ccc(NC(=O)c4cccc(F)c4)cc3C(=O)N2C)O1 | inactive
COc1ccc(CN2CCN(Cc3cccn3-c3ncccn3)CC2CCO)c(C)c1C (centres undefined) | inactive
COC(=O)C[C@@H]1CC[C@@H]2[C@@H](COc3ccc(NS(=O)(=O)c4ccccc4F)cc3C(=O)N2C)O1 | inactive
CN1C(=O)c2cc(NC(=O)c3cccc(F)c3)ccc2OC[C@@H]2O[C@@H](CC(=O)NC3CCC3)CC[C@@H]21 | inactive
CN1C(=O)c2cc(NC(=O)Nc3ccccc3Cl)ccc2OC[C@H]2O[C@H](CC(=O)O)CC[C@H]21 | inactive
CNC(=O)c1nc(C)n(-c2cc(Cl)cc(Cl)c2)n1 | inactive
COc1cccc(C(=O)Nc2ccc3c(c2)C(=O)N(C)[C@@H]2CC[C@@H](CC(=O)NCc4ccc(F)cc4)O[C@@H]2CO3)c1 | inactive
CCCC(=O)Nc1ccc2c(c1)C(=O)N(C)[C@H]1CC[C@H](CC(=O)NCCN3CCCCC3)O[C@@H]1CO2 | inactive
O=C(C1CCOCC1)N1C[C@H]2[C@@H](c3ccccc31)[C@@H](CO)N2Cc1ccccc1 | inactive
C[C@H]1CN([C@@H](C)CO)S(=O)(=O)c2ccc(C#CC3CCCCC3)cc2O[C@@H]1CN(C)C | inactive
CCNC(=O)C[C@H]1CC[C@H]2[C@@H](COc3ccc(NC(=O)c4ccccc4)cc3C(=O)N2C)O1 | inactive
CC(C)Oc1ccc(C(CCN)C2CCCCC2)cc1 (centres undefined) | inactive
CCCNC(=O)C[C@@H]1CC[C@@H]2[C@H](COc3ccc(NC(=O)c4cc(F)cc(F)c4)cc3C(=O)N2C)O1 | inactive
CN1C(=O)c2cc(NC(=O)c3ccc4c(c3)OCO4)ccc2OC[C@H]2O[C@@H](CC(=O)O)CC[C@@H]21 | inactive
C/C=C/c1ccc([C@@H]2[C@@H](CO)N(Cc3ccccn3)[C@H]2CNC(=O)CC)cc1 | inactive
CCOC(=O)C1CN(S(=O)(=O)c2ccccc2)CCN1S(=O)(=O)c1ccccc1 (centres undefined) | inactive
CC(=O)N1[C@H](CN(C(=O)c2ccc(F)cc2)C(C)C)[C@@H](c2ccccc2)[C@@H]1CO | inactive
